# Assay results taken from PubChem BioAssay AID912 (National Center for Advancing Translational Sciences (NCATS), 2007).
# Hit rate of the full screen: of about 70,000 compounds, about 470 (0.67%) were called active. Entries that show only a call come without a potency. Another 18% or so got no clear call; they are omitted. The sample holds actives, similar compounds and a random draw of the others, so the mix is not that of the screen. Values without a mark were called inactive. Calls follow the shape of the full dose curve.
# Assay: qHTS Assay for Anthrax Lethal Toxin Internalization; also: nearly all actives have a fitted effect of over 50% in size
# Conditions: Cells, FRET ratio (460/530); series mostly up to 40 µM
# Potency is read from the fitted curve at half-maximal effect.
Structure (SMILES),"activity change, negative = inhibition",Potency
CCOC(=O)N/N=C1/C[C@@H](O)[C@@H](O)[C@@H]2[C@@H]3C(=O)N(CC)C(=O)[C@H]3CC[C@H]12,4.77% [at 8 µM],
COc1ccc2[nH]cc(CCNc3ncnc4ccc(-c5ccc(C(=O)N(C)C)cc5)cc34)c2c1,inactive,
Cc1cccc(NC(=O)COc2ccccc2C)n1,inactive,
COc1ccccc1CNc1ccnc(-c2c(C)noc2C)n1,inactive,
Cc1c2c(nc3ccccc13)-c1cccc(=O)n1C2,inactive,
CNC(=O)C1(C)C=CC2(CCCCC2)N1C(C)=O (stereo not given),inactive,
O=C(O)CS(=O)c1ccc2c3c(cccc13)C(=O)c1ccccc1-2 (stereo not given),1.15% [at 8 µM],
CCN1CCCC1CNC(=O)c1cc2c(=O)n(C)c3ccccc3c2n1C (stereo not given),,10 µM (active)
CC(C)(O)/C=C\C(=O)[C@](C)(O)[C@H]1[C@H](O)C[C@]2(C)[C@@H]3CC=C4[C@@H](C=C(O)C(=O)C4(C)C)[C@]3(C)C(=O)C[C@@]12C,,0.0316 µM (active)
CCCCCCCCCCCC(=O)O[C@H](CC(=O)O)C[N+](C)(C)C,inactive,
C[C@@H](N)[C@@H](C)Cc1ccccc1,-3.08% [at 8 µM],
Cc1c(NC(=O)Nc2ccccc2Cl)sc(=S)n1C,inactive,
COC(=O)NC(c1ccccc1)[C@]1(C(C)=O)CCCC1=O (stereo not given in full),-2.74% [at 8 µM],
CC(=O)/C(C)=N\O,inactive,
O=C(CSC1=Nc2ccccc2C2=NC(c3ccccc3)C(=O)N12)NCC1CCCO1 (stereo not given),inactive,
C[C@@H]1/C=C\CC(=O)OC[C@H]2O[C@@H](C=C[C@@H]2O)[C@H](C)/C=C\CC(=O)OC[C@H]2O[C@H]1C=C[C@@H]2O,0.461% [at 0.32 µM],
CCCOC(=O)Nc1ccccc1C(N)=O,inactive,
Cc1ccccc1OCC(=O)Nc1ccc(N2CCN(C(=O)C(C)C)CC2)c(Cl)c1,,12.6 µM (active)
COC(=O)C1(Cc2ccccc2)C=C2C(=C(C)C(=O)C2C)CN1 (stereo not given),inactive,
Nc1cc(OC(=O)c2ccccc2Br)nn1S(=O)(=O)c1ccccc1,,10 µM (active)
CC(C)C[C@@H](CC(=O)N[C@@H](CCC(=O)O)CC(=O)O)NC(=O)[C@@H]1CCCC[C@H]1NC(=O)C[C@@H](NC(=O)C[C@H](Cc1c[nH]c2ccccc12)NC(=O)[C@@H]1CCCC[C@H]1N)C(C)C,inactive,
Cc1ccnc(N2CCC(C(=O)NC3CCCCCC3)CC2)n1,inactive,
CC(C)CN1CCc2nc(-c3ccccc3)c3c(c2C1)COC(C)C3 (stereo not given),-16% [at 8 µM],
Cc1ccc2oc(=O)ccc2c1,inactive,
CCn1c(CNC(=O)c2ccc(OC)c(OC)c2)nnc1SCC(=O)Nc1ccccc1,inactive,
